# “And” between values parts separate entries of the source, which are not always exact repeats. Equal values may be shown once. The campaign covered roughly 6,400 compounds. About 610 (9.5%) were called active. No stated cut-off is given here; in the data, active means activity change below about -70%; inconclusive means no clear call, values can overlap the other calls; inactive means above that. Many of the other results were omitted from the sample, so actives are more common in it than they were. Some compounds were tested as several samples or in several runs, with calls that do not always agree.
# Test: T. gondii ME49Luc in HeLa cells, luciferase assay, 72 h, no IFN-y (AID 1259421)
# Details: stronger effect = lower value, concentration not given here
row,SMILES,"activity change, negative = inhibition"
1,Cn1cc(C2=C(c3cn(CCCSC(=N)N)c4ccccc34)C(=O)NC2=O)c2ccccc21,-58% (inactive) and -88.3% (active)
2,COc1cccc(NC(=O)/C=C/c2ccc(Cl)cc2)c1,290% (inactive) and 329% (inactive)
3,CC(C)[C@H](NS(=O)(=O)c1ccc(-c2ccc(Br)cc2)cc1)C(=O)O,4.75% (inactive)
4,CCN(CC)CCCCN1c2ccccc2Oc2ccc(Cl)cc21,-10.3% (inactive) and 12.5% (inactive)
5,N=C(CC(O)COc1ccccc1-c1ccccc1)N1CCCCC1 (stereo not drawn),10.7% (inactive)
6,COc1ccc(-c2cc(=O)c3c(O)c(OC)c(O)cc3o2)cc1OC,48.9% (inactive)
7,Fc1ccc2c(CCNCc3cccc(OCC(F)(F)C(F)F)c3)c[nH]c2c1,38.3% (inactive)
8,CNC(=O)c1cnn(-c2nc(N)c3ncn([C@@H]4O[C@H](CO)C(O)C4O)c3n2)c1 (stereo partly drawn),7.49% (inactive)
9,O=C(c1ccc(C(=O)N2CCC(N3CCCC3)CC2)c(Nc2ccccc2)c1)N1CCC(N2CCCC2)CC1,-4.76% (inactive)
10,CN1[C@@H]2CC[C@@H]1CC(OC(c1ccccc1)c1ccccc1)C2 (stereo partly drawn),11.3% (inactive)
11,CCOC(=O)c1cnc2oc3ccc(O)cc3c2c1-c1ccccc1,6.27% (inactive)
12,Cc1cc(NC(=O)Nc2ccc(N(C)C)cc2)c2cc(F)cc(F)c2n1,31.3% (inactive)
13,COc1cc2c(cc1OC)[C@@H]1CC(=O)[C@@H](CC(C)C)CN1CC2,11.3% (inactive) and 8.82% (inactive)
14,CS(=O)(=O)c1ccc(-c2cnc(N)c(C(=O)Nc3ccccc3)n2)cc1,-81.9% (active)
15,Cc1cc(Nc2cc(CN3CCOCC3)c3nc(C)c(Cc4ccc(Cl)cc4F)n3n2)n[nH]1,-76.1% (active)
16,Cc1[nH]c2ccccc2c1CCNCc1ccc(/C=C/C(=O)NO)cc1,-73.2% (active) and -76.5% (active)
17,CCCNC(C)C(=O)Nc1ccccc1C (stereo not drawn),37.2% (inactive) and -79.6% (active)
18,CNc1cc(OC)c(C(=O)NC2CCN(Cc3ccccc3)C2C)cc1Cl (stereo not drawn),3.06% (inactive)
19,CN(C)c1ccc(O)c2c1C[C@H]1C[C@H]3[C@H](N(C)C)C(=O)C(C(N)=O)C(=O)[C@@]3(O)C(=O)C1C2=O (stereo partly drawn),-2.37% (inactive) and -2.12% (inactive)
20,O=S(=O)(NCCNC/C=C/c1ccc(Br)cc1)c1cccc2cnccc12,4.5% (inactive) and -8.12% (inactive)
21,CC(C)(C)NC(=O)[C@H]1CCC2C3CCC4NC(=O)C=C[C@]4(C)C3CC[C@@]21C (stereo partly drawn),13.3% (inactive)
22,NC1[C@H]2CN(c3nc4c(cc3F)c(=O)c(C(=O)O)cn4-c3ccc(F)cc3F)C[C@@H]12 (stereo partly drawn),-37.5% (inactive)
23,Cc1cc(/C=C/C#N)cc(C)c1Nc1ccnc(Nc2ccc(C#N)cc2)n1,17.7% (inactive)

# Reference: PubChem BioAssay AID1259421 (Broad Institute, 2018)
